Data on eight compounds can be found in PubChem BioAssay (NCI).

Test in all cases: NCI-60 one-dose screen, 48 h (100 = growth as untreated, 0 = no growth, -100 = all killed)
Conditions in all cases: 10 µM

Experiment [1] deals with SR leukemia.
The test system of experiment [2] is RPMI-8226 leukemia.
The subject of experiment [3] is OVCAR-8 ovarian.
In experiment [4] the test system is OVCAR-5 ovarian.
The subject of experiment [5] is OVCAR-4 ovarian.
For experiment [6], the system named is SK-OV-3 ovarian.
Experiment [7] has as its system IGROV1 ovarian.
Experiment [8] has as its system OVCAR-3 ovarian.
Experiment [9] deals with HS 578T breast.
Experiment [10] has as its system NCI/ADR-RES ovarian.
In experiment [11] the test system is T-47D breast.
Experiment [12] relates to BT-549 breast.
Experiment [13] deals with MDA-MB-435 melanoma.
Experiment [14] relates to SW-620 colon.
Experiment [15] deals with MCF7 breast.
In experiment [16] the test system is HCT-116 colon.
The test system of experiment [17] is HCC-2998 colon.
Experiment [18] concerns KM12 colon.
In experiment [19] the test system is MDA-MB-468 breast.

SMILES strings stand for the structures. Values joined by “and” are separate entries in the source; they are usually repeats but may differ in a detail not shown here. Equal values may be shown once. This is part of a sample that, as a whole, favours compounds with a hit. Of some 83,000 tested, about 20% had one in any assay.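 Results are percent growth after 48 hours of single-concentration exposure. 100 means growth as in untreated cells, lower positive values show inhibition; negative values down to -100 show cell death.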 Values without a mark were called inactive. Active and inactive are the calls of the source. The calls were made as follows: active = growth percent below 10; inactive = the rest.

As to `Nc1nc(-c2ccccc2)cs1`, the growth in experiment [1] is 30%; in [2], 34.6%; in experiment [3], 37.7%; in experiment [4], 83.5%; in experiment [5] it was 59.4%; in [6] it was 82.5%. The growth in [7] is 63.7%; in experiment [8], 44.6%; in [9], 55.8%; in experiment [10] it was 28.5%; in experiment [11], 16.3%; in experiment [12], 31.1%. The growth in [13] is 67.9%; in experiment [14], 70.5%; in experiment [15] it was 39.7%; in [16], 50.7%; in experiment [17], 74.6%; in [18] it was 43.1%. For the same compound, in experiment [19], the growth is 55.1% and 115%.

`CC1CC(c2ccc(N(C)C)cc2)=NN1c1nc(O)c(C2=c3cc(Br)ccc3=NC2=O)s1` (configuration not stated): the growth in experiment [1] is 67.6%; in [2], 28.1%; in experiment [3], 83%; in experiment [4] it was 123%; in [5] it was 94.5%; in experiment [6] it was 91.3%. Besides, the growth was 110% in experiment [7]; 73.6% in experiment [8]; 70% in experiment [9]; 7.99% (active) in [10]; 66.7% in experiment [11]; 85% in experiment [12]. Moreover, the growth is 102% in experiment [13]; 78.9% in experiment [14]; 78.6% in experiment [15]; 66.8% in experiment [16]; 32.1% in experiment [17]; 73.2% in [18]. Further, the growth in [19] is 54.2%.

For the compound `Clc1ccc2c(N/N=C/c3c[nH]c4ccc(Br)cc34)ccnc2c1`, the growth in experiment [1] is -45.6% (active); in experiment [2], -42.1% (active); in experiment [3], -64.6% (active); in [4], -66.5% (active); in experiment [5], -78.6% (active); in experiment [6], -84.7% (active). In addition, the growth in [7] was -41.2% (active); in experiment [8], -82.8% (active); in experiment [9] it was -58.5% (active); in experiment [10], -77.5% (active); in experiment [11], -54.6% (active); in [12] it was -79.5% (active). In addition, the growth is -77.3% (active) in [13]; 2.03% (active) in experiment [14]; -56.8% (active) in [15]; -10.3% (active) in experiment [16]; -92.5% (active) in [17]; -81.7% (active) in experiment [18]. In addition, in [19], the growth is -94.2% (active).

On to `C/C(=C\CSc1ccccc1C(=O)O)CCCC(C)CCCC(C)CCCC(C)C` (configuration not stated), for which the growth in [1] was 18.7%; in experiment [2], 35%; in experiment [3], 54%; in experiment [4] it was 115%; in experiment [5], 57.3%; in experiment [6], 96.5%. The growth was 76.1% in experiment [7]; 74.4% in experiment [8]; 56% in experiment [9]; 43.1% in [10]; 37.3% in experiment [11]; 80.6% in experiment [12]. For the same compound, the growth in experiment [13] is 71.8%; in [14], 55.1%; in experiment [15] it was 50.4%; in experiment [16], 34.4%; in experiment [17], 18.3%; in experiment [18], 46.4%. In addition, the growth in experiment [19] is 60.3%.

As for `COc1ccc2[nH]cc(/C=N/Nc3cccc(Cl)n3)c2c1`, the growth is 17.1% in experiment [1]; -0.856% (active) in [2]; 57.9% in [3]; 77.4% in experiment [4]; 59.8% in experiment [5]; 91.4% in [6]. The growth in [7] was 5.42% (active); in experiment [8], 17.4%; in [9], 49.9%; in [10] it was 22.2%; in experiment [11], 31.5%; in experiment [12], 12.1%. The growth in experiment [13] is 44.7%; in experiment [14], 79.7%; in [15], 31.9%; in experiment [16], 37.3%; in experiment [17], 39.7%; in [18], 21.3%. Also, the growth in experiment [19] was -13.2% (active).

Turning to `O=C(NO)c1ccc(Cn2ccc3c(NCc4ccccc4)ncnc32)cc1`, the growth in experiment [1] is 12.7%; in [2] it was 17.2%; in experiment [3], -37.8% (active); in experiment [4], -8.63% (active); in experiment [5], 36%; in experiment [6], -30.5% (active). Further, the growth in experiment [7] was -40.1% (active); in [8], 8.99% (active); in experiment [9] it was -0.0703% (active); in [10], -32.1% (active); in experiment [11], -16.8% (active); in experiment [12], -22% (active). For the same compound, the growth is -26.5% (active) in experiment [13]; -64.8% (active) in experiment [14]; 9.85% (active) in experiment [15]; -7.75% (active) in experiment [16]; -3.05% (active) in experiment [17]; 11.9% in experiment [18]. Besides, the growth in experiment [19] was -18.6% (active).

In the case of `Oc1ccc(/C=C2\CCCc3cc4ccc(O)cc4[o+]c32)c(O)c1`, the growth in experiment [1] is 15.3%; in [2] it was 50.6%; in experiment [3], -56.9% (active); in experiment [4], 122%; in experiment [5], 42.9%; in experiment [6], 86.3%. Moreover, the growth is 21.4% in experiment [7]; -45.1% (active) in [8]; 52.3% in [9]; -24.7% (active) in [10]; 18.3% in experiment [11]; 23.3% in [12]. The growth was -40.7% (active) in experiment [13]; 20.5% in [14]; 10.8% in experiment [15]; 15.7% in [16]; 31% in experiment [17]; 6.02% (active) in [18]. In addition, the growth in experiment [19] was -13.8% (active).

In the case of `Cc1noc2c(Cc3ccc([N+](=O)[O-])cc3)nn(CC(=O)N/N=C/c3ccc(Cl)cc3)c(=O)c12`, the growth in experiment [1] was 88.6%; in [2], 84.7%; in experiment [3] it was 20.1%; in [4], 73.7%; in experiment [5] it was 7.98% (active); in experiment [6], 67.2%. Also, the growth in experiment [7] is 63.2%; in experiment [8] it was 35.8%; in experiment [9] it was 10%; in experiment [10], 45.9%; in [11] it was 43.8%; in experiment [12], 56%. Also, the growth in [13] is 76.3%; in experiment [14], 68.2%; in experiment [15], 52.5%; in experiment [16] it was 21.7%; in [17], 70.7%; in experiment [18] it was 69.7%. The growth in [19] was 5.37% (active).
